Compound activity as filed in PubChem.
An excerpt weighted towards active compounds, which were near 2.3% of everything screened.
MEKK3 PB1 HTS = raises or lowers MEK5 binding to the human MEKK3 PB1 domain. Q99759. bead-based flow cytometry, Alexa488-MEK5 binding to MEKK3; actives lie on both sides; 0 = blocked by unlabeled MEK5, 100 = vehicle. binding response (% of control), % at 10 µM. 290,000 tested, 1.4% active. AID 1529;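 active means binding response more than 3 SD above or below the average of its plate-row segment, actives on both sides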;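 further: Alexa488 bead fluorescence after subtracting the streptavidin-only scavenger bead signal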
Target sequence (Q99759 whole entry, looked up, the tested form may be a part): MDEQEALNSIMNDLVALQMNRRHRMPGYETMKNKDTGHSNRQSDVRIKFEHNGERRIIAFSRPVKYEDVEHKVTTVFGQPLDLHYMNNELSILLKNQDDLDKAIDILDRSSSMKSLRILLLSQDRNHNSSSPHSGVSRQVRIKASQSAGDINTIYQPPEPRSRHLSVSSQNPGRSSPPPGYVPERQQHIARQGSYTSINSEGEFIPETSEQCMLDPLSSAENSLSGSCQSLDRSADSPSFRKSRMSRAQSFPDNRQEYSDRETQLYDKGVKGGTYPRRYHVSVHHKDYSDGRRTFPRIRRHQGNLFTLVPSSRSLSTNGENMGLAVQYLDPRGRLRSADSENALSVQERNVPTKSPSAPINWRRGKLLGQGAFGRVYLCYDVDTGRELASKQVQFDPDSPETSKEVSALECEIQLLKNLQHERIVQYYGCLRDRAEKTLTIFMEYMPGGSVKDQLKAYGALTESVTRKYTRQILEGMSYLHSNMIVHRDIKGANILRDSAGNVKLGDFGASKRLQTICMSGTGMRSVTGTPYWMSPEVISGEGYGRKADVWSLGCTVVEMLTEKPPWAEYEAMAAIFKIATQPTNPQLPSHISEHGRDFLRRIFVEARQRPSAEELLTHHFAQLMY
MEKK2 WT-MEK5 = raises or lowers MEK5 binding to wildtype human MEKK2 PB1 domain; bead flow cytometry, Alexa488-MEK5 binding to MEKK2 WT; actives lie on both sides; binding response (% of control), % at 10 µM; 290,000 tested, 1.1% active; AID 1531; in the data active means binding response below about 67% or above about 130%
MEKK2mut PB1 HTS = signal of MEK5 binding to mutant human MEKK2 PB1 domain; bead flow cytometry, Alexa488-MEK5 binding to MEKK2 mutant; percent response, % at 10 µM; 290,000 tested, 0.35% active; AID 1530; in the data active means percent response above about 24%, passing the limit was not always enough
UBC13 inh = human UBC13 polyubiquitination inhibition; 330,000 tested, 0.47% active; UBC13 polyubiquitin chain formation, TR-FRET; AID 485273; inhibition, % at 20 µM; P61088; in the data active means inhibition above about 45%, passing the limit was not always enough
MEKK2wt confirm = raises or lowers MEK5 binding to wildtype human MEKK2, retest; shares compounds with MEKK3 PB1 HTS; bead flow cytometry, Alexa488-MEK5 binding to MEKK2 WT; actives lie on both sides; binding response (% of control), % at 10 µM; 5,900 tested, 2.4% active; AID 1892; in the data active means binding response below about 16% or above about 210%; inactive means in between
MEKK2mut confirm = signal of MEK5 binding to mutant human MEKK2, retest | 5,900 tested, 2% active | shares compounds with MEKK3 PB1 HTS | AID 1893 | percent response, % at 10 µM | bead flow cytometry, Alexa488-MEK5 binding to MEKK2 mutant; in the data active means percent response mostly above about 71%, no sharp cut-off; inactive means mostly below about 38%;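 further: higher means compound restores mutant binding toward wildtype level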
MEKK3 confirm = confirmation of inhibitors of MEK5 binding to human MEKK3. shares compounds with MEKK3 PB1 HTS. bead flow cytometry, Alexa488-MEK5 binding to MEKK3; active compounds read low. binding response (% of control), % at 10 µM. 5,900 tested, 1.8% active. AID 1894;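 active means binding response below 72% of control, or above a set upper limit, though filed actives all read lower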;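 further: 100% = DMSO only wells and 0% = binding blocked by excess unlabeled MEK5; lower values mean stronger disruption of MEK5 binding to MEKK3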
An asterisk follows results filed as active; . = no result shown; [ ] = dose if it differs, or a comment.

SMILES | MEKK3 PB1 HTS | MEKK2 WT-MEK5 | MEKK2mut PB1 HTS | UBC13 inh | MEKK2wt confirm | MEKK2mut confirm | MEKK3 confirm
O=C(NCCc1ccccc1)c1cc(=O)c2ccccc2o1 | 96.0 | 101.0 | -1.0 | 8.7 | . | . | .
CCN(c1cccc(C)c1)S(=O)(=O)c1c(C)[nH]c(C)c1C(=O)N1CCCCC1 | 98.0 | 102.0 | 0.0 | -0.4 | . | . | .
Cc1nc(NC(=S)NC(=O)COc2ccc(Cl)cc2)ccc1Br | 139.0* | 104.0 | -1.0 | 0.3 | 101.0 | 4.0 | 102.0
O=C(OC(C(=O)NC1CCCCC1)c1ccc(C(F)(F)F)cc1)c1ccco1 (configuration not stated) | . | . | . | -16.6 | . | . | .
CC(NC1CCCC1)c1ccccc1 (configuration not stated) | 88.0 | 98.0 | -3.0 | -6.3 | . | . | .
O=C(COC(=O)/C(=C/c1cccs1)c1cccs1)NC(c1ccccc1)c1ccccc1 | 99.0 | 98.0 | -2.0 | 0.6 | . | . | .
CC1(C)CC(=O)/C(=C(/O)Cc2ccccc2)C(=NCCc2ccccc2)C1 | 128.0* | 98.0 | -1.0 | -1.7 | 104.0 | -1.0 | 108.0
COc1ccc(C(=O)COC(=O)c2ccc3c(c2)OCCO3)c(OC)c1 | . | . | . | 9.5 | . | . | .
COc1cccc(NC(=O)N2CCN(c3cccc(C)c3C)CC2)c1 | 0.0*[inhibitor] | 0.0*[inhibitor] | -17.0 | 3.2 | 98.0 | 0.0 | 103.0
CCN1CCN(C(=S)Nc2cccc(Cl)c2)CC1 | 100.0 | 99.0 | -7.0 | 1.1 | . | . | .
CCn1cc(CN2CCC(n3nccc3NC(=O)c3cccc(F)c3)CC2)cn1 | 108.0 | 130.0 | 13.0 | 2.9 | . | . | .
Cc1ccc(-c2nc(N)sc2CC(=O)OCC(=O)N2C(C)CCCC2C)cc1 (configuration not stated) | 140.0* | 111.0 | 1.0 | -2.0 | 98.0 | -5.0 | 101.0
CCC(C)(C)n1nnnc1CN(Cc1cc2cc(OC)ccc2[nH]c1=O)C1CCCC1 | 82.0*[inhibitor] | 88.0 | -9.0 | 0.7 | 95.0 | -2.0 | 98.0
COc1cc(C)ccc1OCc1cc(C(=O)N(Cc2c(C)nn(C)c2C)C2CC2)no1 | 100.0 | 103.0 | 2.0 | 1.0 | . | . | .
CC(=O)Nc1ccc(NC(=O)CS(=O)(=O)c2cn(CC(=O)N3CCC(C)CC3)c3ccccc23)cc1 | 101.0 | 94.0 | 1.0 | -10.2 | . | . | .
COc1ccc(NC(=S)NC2CC3CCCC(C2)N3C2CC2)cc1 (configuration not stated) | 135.0* | 127.0 | 7.0 | 1.1 | 105.0 | -2.0 | 102.0
Cn1cc(S(=O)(=O)N2CCCC2)cc1C(=O)N1CCN(c2ccccc2)CC1 | 104.0 | 103.0 | 1.0 | -5.1 | . | . | .
Cc1ccc(C(C)C)c(OCC(=O)N/N=C/c2ccc(S(=O)(=O)O)o2)c1 | 130.0* | 119.0 | 25.0 | -5.4 | 95.0 | -6.0 | 100.0
CSc1ncccc1C(=O)Nc1ccc2c(c1)OCCO2 | . | . | . | -9.7 | . | . | .
NNC(=O)Cn1nc(-c2ccccc2)c2ccccc2c1=O | 2.0*[inhibitor] | 3.0*[inhibitor] | -51.0 | -5.4 | 105.0 | 4.0 | 105.0
CCN(CC)CCN(C(=O)c1c(F)cccc1F)c1nc2cc(C)cc(C)c2s1 | 106.0 | 136.0 | 15.0 | 10.8 | . | . | .
COc1cc(OC)c2ccc(=O)oc2c1C(CCN1CCCC1)c1ccc2c(c1)OCO2 (configuration not stated) | 106.0 | 101.0 | 6.0 | 11.6 | . | . | .
O=C(Cn1cnc([N+](=O)[O-])n1)N/N=C/c1cc(Cl)ccc1O | 135.0* | 121.0 | 17.0 | -9.1 | 110.0 | 6.0 | 106.0
O=C(NC1CCCCC1)C(c1ccc(Cl)cc1)N1CCC2(CC1)OCCO2 (configuration not stated) | 2.0*[inhibitor] | 2.0*[inhibitor] | -16.0 | 4.3 | 109.0 | 5.0 | 107.0
O=C(CN(C(=O)CCC(=O)Nc1ccccn1)c1ccc2c(c1)OCO2)NCc1ccc(F)cc1 | 98.0 | 93.0 | 0.0 | 3.3 | . | . | .
SMILES | MEKK3 PB1 HTS | MEKK2 WT-MEK5 | MEKK2mut PB1 HTS | UBC13 inh | MEKK2wt confirm | MEKK2mut confirm | MEKK3 confirm
C#CCOCCOCCOCCNc1nc(N2CCN(C(=O)Cn3cc(CCCCN)nn3)CC2)nc(N2CCN(C(=O)Cn3cc(CCCCN)nn3)CC2)n1 | 99.0 | 105.0 | 8.0 | 25.5 | . | . | .
CC(C)(C)NC(=O)c1oc2ccccc2c1COc1ccccc1 | 69.0*[inhibitor] | 102.0 | -1.0 | -13.9 | 103.0 | -12.0 | 97.0
COc1cc(C2C3=C(CC(C)(C)CC3=O)N(C)C3=C2C(=O)CC(C)(C)C3)cc(Br)c1O | 104.0 | 106.0 | 5.0 | -12.5 | . | . | .
CCN(CC#CCC1(O)c2ccccc2-c2ccccc21)CCO | 77.0*[inhibitor] | 84.0 | -13.0 | -4.1 | 95.0 | -6.0 | 98.0
COc1ccc(CN(C)CC2CCCN(CCc3ccc(F)cc3)C2)cc1OC (configuration not stated) | 105.0 | 121.0 | 14.0 | -3.2 | . | . | .
CS(=O)(=O)N1CCN(C(=O)NC2CCCCC2)CC1 | 88.0 | 92.0 | -5.0 | 6.3 | . | . | .
O=C(CN1CCN(S(=O)(=O)c2ccc(Br)cc2)CC1)N/N=C/c1ccco1 | 162.0* | 108.0 | 1.0 | 2.5 | 103.0 | 5.0 | 100.0
COc1ccc(CNCc2cccn2C)cc1 | 111.0 | 120.0 | 28.0* | -1.5 | 110.0 | 0.0 | 98.0
COc1ccc2c(c1)C(=O)/C(=C/C=C/c1ccccc1)CC2 | 90.0 | 71.0*[inhibitor] | -1.0 | 5.8 | 86.0 | -7.0 | 99.0
O=c1c([N+](=O)[O-])c[nH]c2ccccc12 | 135.0* | 106.0 | 0.0 | -6.4 | 99.0 | 1.0 | 101.0
COc1ccc(CCNC(=O)C(=O)N2CCCC2)cc1OC | 93.0 | 91.0 | -8.0 | -6.4 | . | . | .
COc1cccc(NC(=O)COC(=O)C2CC2)c1 | . | . | . | 5.0 | . | . | .
CC(=O)c1cccc(OCC(O)CNCCc2ccc(Cl)cc2)c1 (configuration not stated) | 103.0 | 115.0 | 22.0 | -5.6 | . | . | .
CCN1CCN(c2cc(C)c3cc(NC(=O)c4ccc(C)c(C)c4)ccc3n2)CC1 | 109.0 | 160.0* | 22.0 | 20.2 | 153.0 | 24.0 | 104.0
N=c1oc2ccccc2cc1-c1nc(-c2ccc(Cl)cc2)cs1 | 128.0* | 97.0 | -2.0 | 6.0 | 91.0 | -9.0 | 98.0
CCOc1ccc(Nc2nc(N3CCCCC3)nc(N3CCCCC3)n2)cc1 | 78.0*[inhibitor] | 87.0 | -7.0 | -12.9 | 114.0 | 11.0 | 108.0
NCCCS(=O)(=O)O | 98.0 | 97.0 | 2.0 | 0.5 | . | . | .
CC1Cc2ccccc2N1S(=O)(=O)c1cccs1 (configuration not stated) | 104.0 | 8.0*[inhibitor] | 18.0 | -2.5 | 87.0 | -12.0 | 91.0
Cc1ccc(CNC(=O)CN2C(C)CCCC2C)cc1 (configuration not stated) | 56.0*[inhibitor] | 62.0*[inhibitor] | -15.0 | 3.7 | 104.0 | 4.0 | 102.0
Cc1nn(CCC(N)=S)c2nc(-c3cccs3)cc(C(F)(F)F)c12 | 151.0* | 104.0 | 0.0 | 8.9 | 105.0 | 8.0 | 104.0
Cn1c(CO)cnc1SCC(=O)c1ccc(F)cc1 | 104.0 | 106.0 | 2.0 | -1.2 | . | . | .
